Reference: PubChem BioAssay (NCATS)
Records with an inconclusive call do not appear. Calls of active or inactive are those of the source. Unless noted, calls follow the shape of the dose curve; as a rule, active = well fitted curve in the direction sought with a large enough effect; inconclusive = small, poorly fitted or top-dose-only effect, or another doubt; inactive = no such curve, though single readings can be large; an effect the other way counts as inactive or inconclusive.

Experiments:
[1] = Validation screen for small molecules that induce DNA re-replication in MCF 10A normal breast cells (AID 463097); also: nearly all actives have a fitted effect of over 60% in size
Method in brief: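 Read-out is Hoechst total nuclear intensity by fluorescence scanning imager, flagging increased high-DNA-content nuclei. Compounds were incubated with MCF 10A cells for 48 hr (37 C, 5% CO2) before 40 min staining.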

[2] = Quantitative high throughput screen for delayed death inhibitors of the malarial parasite plastid, 96 hour incubation (AID 488745); also: series mostly up to about 29 µM; nearly all actives have a fitted effect of over 70% in size
Method in brief: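 P. falciparum carrying an integrated firefly luciferase reporter, grown in erythrocytes (2% hematocrit, 0.1% parasitemia final) in RPMI 1640/0.5% Albumax, was exposed to compound for 96 h (two generations) at 37 C, 5% CO2. Luminescence decrease indicated growth inhibition.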

[3] = Quantitative high throughput screen for delayed death inhibitors of the malarial parasite plastid, 48 hour incubation (AID 488752); also: nearly all actives have a fitted effect of over 65% in size
Description: (§1) NIH Molecular Libraries Probe Production Network [MLPCN]
(§2) NIH Chemical Genomics Center [NCGC]
Assay Provider: David Fidock and Eric Ekland, Columbia University
The goal of this screen is to discover new antimalarial compounds that act by inhibiting the development of the apicoplast in the malarial parasite Plasmodium falciparum. The biochemical processes that make this organelle essential for erythrocytic stage parasites are not well understood. However, antibiotics, such as azithromycin and tetracycline, which target the apicoplast translational machinery, have a potent antimalarial effect.
We have developed a cell-based assay that measures parasite growth based on the expression of an integrated copy of a firefly luciferase reporter. […] Growth inhibition is detected by a decrease in luciferase activity
Four microliters of culture medium (RPMI 1640 with 0.5% w/v Albumax (GIBCO), 24 mM sodium bicarbonate and 10 ug/mL gentamycin) were dispensed by a Multi-drop Combi into white solid 1536-well plates (Grenier) and 23 nL compound was added by a pin tool. […] Two microliters of luciferase detection reagent was added and luminescence was detected by a ViewLux (PerkinElmer) reader

[4] = Cytometry Cell-Based qHTS for Inhibitors of the mTORC1 Signaling Pathway in MEF cells (AID 2668);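 also: Tsc2-/- p53-/- mouse embryonic fibroblasts stably re-expressing wild-type Tsc2; percent cells positive for phospho-rpS6 Ser235/236 relative to propidium iodide stain; series mostly up to about 38 µM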
Method in brief: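 Phospho-rpS6 (Ser235/236) immunofluorescence over PI signal, scored as % positive cells using thresholds from 7.5 nM rapamycin and DMSO wells, after 24 h compound exposure of WT-Tsc2-rescued Tsc2-/-, p53-/- MEFs. PI cell count recorded for viability.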

[5] = biological target: Ubiquitin carboxyl-terminal hydrolase 2 (Homo sapiens) (UniProt O75604); experiment: qHTS Validation Assay for Inhibitors of Ubiquitin-specific Protease USP2a Using CHOP2 as the Reporter (AID 463106)
Ubiquitin carboxyl-terminal hydrolase 2 (Homo sapiens), sequence (O75604 whole entry, looked up): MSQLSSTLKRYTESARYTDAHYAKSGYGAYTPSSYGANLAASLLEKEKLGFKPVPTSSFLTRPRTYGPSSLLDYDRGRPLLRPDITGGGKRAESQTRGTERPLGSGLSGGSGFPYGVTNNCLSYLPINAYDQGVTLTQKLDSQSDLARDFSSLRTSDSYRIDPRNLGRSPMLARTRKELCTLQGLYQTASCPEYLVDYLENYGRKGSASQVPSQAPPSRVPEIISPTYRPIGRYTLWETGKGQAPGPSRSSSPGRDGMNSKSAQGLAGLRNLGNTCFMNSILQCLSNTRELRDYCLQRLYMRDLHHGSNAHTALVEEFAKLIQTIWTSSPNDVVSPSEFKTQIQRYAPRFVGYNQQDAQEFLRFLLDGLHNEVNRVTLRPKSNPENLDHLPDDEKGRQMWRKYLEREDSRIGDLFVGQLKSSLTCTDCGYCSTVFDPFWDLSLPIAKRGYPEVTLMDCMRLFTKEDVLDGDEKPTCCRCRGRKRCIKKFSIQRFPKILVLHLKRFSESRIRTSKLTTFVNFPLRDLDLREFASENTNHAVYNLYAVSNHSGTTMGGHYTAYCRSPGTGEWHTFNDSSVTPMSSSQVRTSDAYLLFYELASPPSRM
Method in brief: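 10nM USP2 core + cpd, 30min RT; add 25nM Ub-CHOP2/25nM substrate; 60min RT; FI 485/531nm. Buffer Tris pH 8.0, CaCl2, BME, CHAPS. Norm. to NEM = 100% inhibition; time-zero read flags fluorescent artifacts.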

[6] = biological target: DNA polymerase III PolC-type (Bacillus subtilis (strain 168)) (UniProt P13267); experiment: qHTS Validation Assay for the Inhibitors of DNA Replication in Gram-Positive Bacteria (AID 485295);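 also: reconstituted holoenzyme with PolC plus beta clamp SSB and primase; PicoGreen fluorescence of double-stranded DNA made on primed circular M13 template; series mostly up to about 57 µM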
DNA polymerase III PolC-type (Bacillus subtilis (strain 168)), sequence (P13267 whole entry, looked up): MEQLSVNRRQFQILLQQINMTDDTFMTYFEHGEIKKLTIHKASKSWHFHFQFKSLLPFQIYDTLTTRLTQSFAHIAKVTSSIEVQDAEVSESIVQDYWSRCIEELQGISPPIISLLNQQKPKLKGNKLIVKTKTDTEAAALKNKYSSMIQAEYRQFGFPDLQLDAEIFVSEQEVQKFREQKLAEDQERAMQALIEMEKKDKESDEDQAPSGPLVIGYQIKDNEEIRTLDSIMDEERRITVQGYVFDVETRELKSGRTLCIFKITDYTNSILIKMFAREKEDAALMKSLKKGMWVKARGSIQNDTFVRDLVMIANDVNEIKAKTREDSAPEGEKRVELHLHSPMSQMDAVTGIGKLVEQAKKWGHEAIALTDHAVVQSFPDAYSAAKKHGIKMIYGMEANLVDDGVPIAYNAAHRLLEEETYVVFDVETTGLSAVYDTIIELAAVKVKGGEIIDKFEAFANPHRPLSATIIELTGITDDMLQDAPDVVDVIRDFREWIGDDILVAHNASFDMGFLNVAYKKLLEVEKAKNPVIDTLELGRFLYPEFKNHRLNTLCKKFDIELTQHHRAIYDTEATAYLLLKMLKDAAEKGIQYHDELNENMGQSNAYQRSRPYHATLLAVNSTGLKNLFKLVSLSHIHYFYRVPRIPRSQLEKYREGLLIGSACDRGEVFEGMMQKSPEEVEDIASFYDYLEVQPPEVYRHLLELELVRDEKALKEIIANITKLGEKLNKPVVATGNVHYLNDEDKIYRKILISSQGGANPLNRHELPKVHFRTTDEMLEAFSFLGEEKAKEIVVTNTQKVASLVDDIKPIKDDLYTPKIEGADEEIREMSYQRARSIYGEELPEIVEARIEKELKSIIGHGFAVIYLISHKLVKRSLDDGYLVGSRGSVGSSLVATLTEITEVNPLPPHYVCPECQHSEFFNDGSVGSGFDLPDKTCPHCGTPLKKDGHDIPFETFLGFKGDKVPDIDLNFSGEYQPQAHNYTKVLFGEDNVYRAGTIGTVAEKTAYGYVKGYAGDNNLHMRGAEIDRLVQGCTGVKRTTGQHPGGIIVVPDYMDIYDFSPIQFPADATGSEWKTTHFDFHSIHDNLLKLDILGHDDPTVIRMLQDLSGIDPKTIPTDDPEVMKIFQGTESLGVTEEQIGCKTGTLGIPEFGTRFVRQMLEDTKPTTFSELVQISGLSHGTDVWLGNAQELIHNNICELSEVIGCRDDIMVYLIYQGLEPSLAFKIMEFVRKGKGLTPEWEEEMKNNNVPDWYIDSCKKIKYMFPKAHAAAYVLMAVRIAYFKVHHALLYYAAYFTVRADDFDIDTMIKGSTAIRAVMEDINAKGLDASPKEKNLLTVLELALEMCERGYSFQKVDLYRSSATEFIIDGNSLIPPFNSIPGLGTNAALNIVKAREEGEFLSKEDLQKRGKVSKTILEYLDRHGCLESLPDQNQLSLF
Method in brief: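 Double-stranded DNA product detected by PicoGreen fluorescence after EDTA quench. Compound incubated with B. subtilis holoenzyme (PolC, beta subunit, SSB, primase) before substrate addition; primed replication of M13Gori with dNTPs and NTPs at room temperature; DMSO defines 0% inhibition.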

[7] = biological target: Tumor susceptibility gene 101 protein (Homo sapiens) (UniProt Q99816); experiment: qHTS Validation Assay for Iinhibitors of HIV-1 Budding by Blocking the Interaction of PTAP/TSG101 (AID 485342; calls by dose curve)
Tumor susceptibility gene 101 protein (Homo sapiens), sequence (Q99816 whole entry, looked up, the tested form may be a part): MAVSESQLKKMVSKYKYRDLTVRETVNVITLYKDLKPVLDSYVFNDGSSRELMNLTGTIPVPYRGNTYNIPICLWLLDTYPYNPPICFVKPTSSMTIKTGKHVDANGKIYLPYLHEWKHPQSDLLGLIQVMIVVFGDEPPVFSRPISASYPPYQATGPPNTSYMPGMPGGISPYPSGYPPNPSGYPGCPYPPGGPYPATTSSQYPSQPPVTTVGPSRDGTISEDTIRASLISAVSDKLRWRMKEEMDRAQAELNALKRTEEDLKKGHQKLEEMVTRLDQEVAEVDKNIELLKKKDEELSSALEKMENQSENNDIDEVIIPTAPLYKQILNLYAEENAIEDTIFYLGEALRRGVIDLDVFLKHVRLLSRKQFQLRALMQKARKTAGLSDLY
Method in brief: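 Fluorescence polarization of 50 nM FITC-PTAP peptide bound to 10 uM Tsg101 binding domain was read after 20 min room-temperature incubation with compounds, in 10 mM HEPES pH 7.5, 0.15 M NaCl, 0.01% Tween 20.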

[8] = biological target: Beta-2 adrenergic receptor (Homo sapiens) (UniProt P07550); experiment: qHTS validation assay of beta-arrestin-biased ligands of beta2-adrenergic receptor (AID 485366)
Beta-2 adrenergic receptor (Homo sapiens), sequence (P07550 whole entry, looked up): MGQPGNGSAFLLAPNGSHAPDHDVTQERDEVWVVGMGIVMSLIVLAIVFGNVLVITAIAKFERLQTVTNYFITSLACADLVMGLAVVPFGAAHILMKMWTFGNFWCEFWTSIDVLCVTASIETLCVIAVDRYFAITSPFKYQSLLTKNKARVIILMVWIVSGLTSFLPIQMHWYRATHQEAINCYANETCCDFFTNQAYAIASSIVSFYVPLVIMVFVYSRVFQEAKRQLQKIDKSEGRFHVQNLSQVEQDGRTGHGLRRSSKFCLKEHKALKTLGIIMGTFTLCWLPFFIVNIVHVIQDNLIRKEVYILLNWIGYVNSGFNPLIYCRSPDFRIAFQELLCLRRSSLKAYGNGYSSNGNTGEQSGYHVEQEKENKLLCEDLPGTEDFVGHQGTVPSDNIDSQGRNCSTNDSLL
Method in brief: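 Arrestin-recruitment (Tango) reporter: ligand-bound beta2-AR recruits beta-arrestin, releasing tTA, which upregulates luciferase. Titrations of up to 46 microM incubated 18 hr at 37 degrees C before luminescent readout.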

[9] = qHTS Validation Assay to Find Inhibitors of Chronic Active B-Cell Receptor Signaling (AID 485345; active = well fitted curve in the direction sought with a large enough effect in the main read-out, with a control signal flat, not every such curve was filed as active)
Description: as §1, §2
PI Name: Dr. R. Eric Davis
Diffuse large B-cell lymphoma (DLBCL) is the most common category of non-Hodgkin lymphoma, with ~20,000 new cases per year in the United States. DLBCL should be regarded as a collection of different neoplasms. Microarray gene expression analysis has defined two principal types of DLBCL, named for their similarity to normal B cell stages or activation states: a germinal center B-cell (GCB) type, and an activated B-cell (ABC) type. […]
A cell-sensor assay for I-kappa-B-alpha stabilization has been developed. […] Following the addition of doxycycline to induce expression of the luciferases, the green luminescence in control cultures rises only slowly because the CBG fusion partner IkappaBalpha is targeted by IKK activity for rapid degradation. In contrast, green luminescence rises rapidly in the presence of proteasome inhibitors or IKK inhibitors. The rise in red luminescence of CBR is not affected by proteasome or IKK inhibitors, and serves as normalization for cell number and nonspecific effects. […]
Cells were seeded in 1536-well plates at 5000 cells/4uL in IMDM medium containing 0.5% FBS, w/o phenol red, 1% penicillin/streptomycin. […] The plates were measured on a ViewLux plate reader for green luminescence (540/20 nm filter) and red luminescence (618/8 nm filter). […]

[10] = biological target: ATP-dependent 6-phosphofructokinase (Trypanosoma brucei brucei) (UniProt O15648); experiment: qHTS Validation Assay to Find Inhibitors of T. brucei phosphofructokinase (AID 485368)
ATP-dependent 6-phosphofructokinase (Trypanosoma brucei brucei), sequence (O15648 whole entry, looked up): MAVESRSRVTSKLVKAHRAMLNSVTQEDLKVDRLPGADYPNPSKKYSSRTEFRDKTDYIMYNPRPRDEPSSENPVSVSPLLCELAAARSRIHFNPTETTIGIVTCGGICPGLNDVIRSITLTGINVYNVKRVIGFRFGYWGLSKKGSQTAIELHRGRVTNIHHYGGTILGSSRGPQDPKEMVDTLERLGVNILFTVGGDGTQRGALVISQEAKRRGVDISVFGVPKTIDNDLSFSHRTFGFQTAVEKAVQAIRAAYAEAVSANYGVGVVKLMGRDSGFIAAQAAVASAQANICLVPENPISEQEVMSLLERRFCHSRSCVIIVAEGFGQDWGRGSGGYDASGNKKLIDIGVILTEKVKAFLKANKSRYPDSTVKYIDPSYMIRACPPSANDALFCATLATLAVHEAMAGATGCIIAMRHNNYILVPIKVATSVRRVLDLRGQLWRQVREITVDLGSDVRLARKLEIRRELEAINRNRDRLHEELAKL
Method in brief: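 Steps: substrate mix (0.5 mM F6P, 0.1 mM ATP, MgCl2, TEA pH 8.0); compound; 1.25 nM T. brucei PFK; 45 min RT; ATP depletion 10 min; ADP-to-ATP detection 10 min; luminescence read; curve fitting and classification.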

Measured: outcome

N=c1ccn2c(n1)O[C@H]1[C@@H](O)[C@@H](CO)O[C@H]12
inactive: [1] | [2] | [3]

COc1ccc2cc([S+]([O-])Cc3ncc(C)c(OC)c3C)nc2c1
inactive: [4] | [5] | [6] | [7] | [8]

O=c1[nH]c(=O)n([C@H]2C[C@@H](O)[C@@H](CO)O2)cc1C=CBr
inactive: [4] | [5] | [6] | [7] | [9] | [8] | [10]

CN[C@H](CC(C)C)C(=O)N[C@H]1C(=O)N[C@@H](CC(N)=O)C(=O)N[C@@H]2C(=O)N[C@H]3C(=O)N[C@H](C(=O)N[C@H](C(=O)O)c4cc(O)cc(O)c4-c4cc3ccc4O)[C@H](O)c3ccc(c(Cl)c3)Oc3cc2cc(c3O[C@@H]2O[C@H](CO)[C@@H](O)[C@H](O)[C@@H]2O[C@H]2C[C@](C)(N)[C@H](O)[C@H](C)O2)Oc2ccc(cc2Cl)[C@H]1O
inactive: [4] | [5] | [6] | [7] | [9] | [8]
